Source: PubChem
Shown are actives, neighbours in structure and some others; about 11% of the full set was active somewhere.
IMPase Li inh = membrane-permeable IMPase blocker, potentiated with lithium. CHO-M1 cells, IP1 TR-FRET (IP-One), carbachol + lithium. Potency, µM (doses to about 59.4 µM), actives largely listed as inhibitors. hit rate 0.35% among 210,000. AID 1457;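 further: IP1 builds up when IMPase is blocked and the TR-FRET signal falls; nearly all actives have a fitted effect of over 50% in size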
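Concentration–response in CHO-M1 cells, lithium-potentiated; 30 min at 37C. IP1 detected by competitive TR-FRET after 10 min lysis at RT. Hill-fitted AC50.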
ALDH1A1 block = ALDH1A1 (human) enzyme inhibition; P00352; Purified ALDH1A1, NADH fluorescence, propionaldehyde substrate; Potency, µM (series often up to 75.3 µM), usual class: inhibitors; hit rate 7.3% among 220,000; active means well fitted inhibition curve with a large enough effect, not every such curve was filed as active; inconclusive means small, poorly fitted or top-dose-only effect, or another doubt; inactive means no such curve, though single readings can be large or run the other way
Target sequence (P00352 whole entry, looked up): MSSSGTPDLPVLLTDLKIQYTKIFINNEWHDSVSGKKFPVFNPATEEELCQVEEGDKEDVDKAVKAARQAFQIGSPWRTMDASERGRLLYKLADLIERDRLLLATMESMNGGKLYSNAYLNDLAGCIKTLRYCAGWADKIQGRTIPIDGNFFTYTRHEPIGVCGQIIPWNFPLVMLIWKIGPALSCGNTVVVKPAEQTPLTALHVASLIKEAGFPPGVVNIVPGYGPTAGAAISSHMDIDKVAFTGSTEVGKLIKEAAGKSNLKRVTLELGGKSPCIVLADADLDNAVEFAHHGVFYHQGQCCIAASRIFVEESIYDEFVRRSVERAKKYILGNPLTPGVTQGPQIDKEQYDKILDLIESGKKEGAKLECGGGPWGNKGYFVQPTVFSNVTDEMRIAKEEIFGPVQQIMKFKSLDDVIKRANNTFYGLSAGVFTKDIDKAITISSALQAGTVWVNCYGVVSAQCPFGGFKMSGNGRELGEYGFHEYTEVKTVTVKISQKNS
ALOX12 inhib = 12-hLO (ALOX12) enzyme inhibition; purified 12-hLO, xylenol orange hydroperoxide absorbance; hit rate 0.12% among 150,000; Potency, µM (titrated, usually from 57.1 µM), hits mostly inhibitors; further: nearly all actives have a fitted effect of over 55% in size
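Purified human 12hLO (150 nM), preincubated 15 min with compound, then 40 uM arachidonic acid for 30 min, room temperature, Hepes pH 7.0 with 0.01% Triton X-100. Hydroperoxide detected by ferrous iron/xylenol orange; 573/405 nm absorbance ratio gives reaction progress.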
IMPase inh = membrane-permeable compound that blocks inositol monophosphatase; P97697; CHO-M1 cells, IP1 accumulation, HTRF TR-FRET ratio; inhibition (IP1 accumulation), % at 46.1 µM; 120,000 tested, under 10 active; active means well fitted curve in the direction sought with a large enough effect in the signal ratio, not every such curve was filed as active; inconclusive means small, poorly fitted or top-dose-only effect, or a change in a side signal; inactive means no such curve, though single readings can be large or run the other way; the % refers to the signal ratio;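 further: cells stimulated with carbachol in lithium chloride buffer; higher means more IMPase inhibition seen as more IP1 and lower FRET ratio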
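Elevated IP1 in lysates lowers TR-FRET signal (665/620 ratio and 620 channel reported). Cells were CHO-M1, given carbachol (50 uM as added) plus 50mM LiCl, pH 7.4, 30 min, 37C; compounds titrated up to 46 uM; AC50 by Hill equation.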
HPGD inh = inhibitors of human 15-hydroxyprostaglandin dehydrogenase (HPGD); purified HPGD, NADH fluorescence kinetic, PGE2 substrate; Potency, µM, hits mostly inhibitors; hit rate 4.3% among 150,000; AID 894; active means well fitted inhibition curve with a large enough effect, not every such curve was filed as active; inconclusive means small, poorly fitted or top-dose-only effect, or another doubt; inactive means no such curve, though single readings can be large or run the other way
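NADH formation kinetics: reaction with 30 uM PGE2 and 1 mM NAD+ (final), 20 nM enzyme, Tris-HCl pH 8 with Tween 20, after 15 min compound preincubation at room temperature. Fluorescence change, last versus first of five reads.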
PNC inhibitor = inhibitors of perinucleolar compartment assembly; PC3M PTB-GFP, PNC prevalence imaging, 16 h; active compounds read low; activity change (PNC), negative = inhibition, % at 10 µM; hit rate 3.1% among 140,000; AID 2417;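 active means readout at or below -70, meaning at least 70% loss of cells showing the perinucleolar compartment, a nuclear body marking cancer cells; inconclusive means readout between -30 and a set limit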
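Read-out is percentage of cells bearing a perinucleolar compartment, from automated 20x imaging of fixed, Hoechst-stained PC3M PTB-GFP cells. Cells were seeded 4 h, then exposed 16 h to compound (23 nl of library stock) in duplicate plates.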
Hits are given with their value; [ ] = remark or other dose. Unless noted, the call rests on the fitted dose curve; in most records, active means well fitted curve in the direction sought with a large enough effect; inconclusive means small, poorly fitted or top-dose-only effect, or another doubt; inactive means no such curve, though single readings can be large; an effect the other way counts as inactive or inconclusive.

Screening C#CCCCO/N=C1/[C@H]2O[C@@H]2[C@@H](O)[C@H]2[C@H]1CCn1c(=O)n(Cc3cc4c(cc3Cl)OCO4)c(=O)n12 returned ALDH1A1 block inactive[13.5 µM].
`CCc1cc2c(nc1CC)CCN(CC/C(C)=N/OC[C@@H](C)[C@H](OCc1ccccc1)C(C)C)C2` gave ALDH1A1 block inactive[13.5 µM].
Screening Brc1ccccc1C1=Nn2c(nnc2-c2ccccc2)SC1 returned IMPase Li inh inactive, ALDH1A1 block inconclusive, ALOX12 inhib inactive, IMPase inh inactive, HPGD inh 15.8µM and PNC inhibitor inactive.
For CC1(C)Cc2nc3nc(SCC(=O)Nc4ccccc4)nc(N)c3cc2CO1 the results were IMPase Li inh inactive and ALDH1A1 block inconclusive.
`CCOC(=O)N1CCN(C(=O)c2ccc3c(=O)n(CCC4=CCCCC4)c(=O)[nH]c3c2)CC1` gave IMPase Li inh inactive, ALDH1A1 block 6.3µM, ALOX12 inhib inactive, IMPase inh inactive, HPGD inh inactive and PNC inhibitor inactive.
Cc1ccc(C(CC(=O)NCc2ccco2)c2ccccc2)c(O)c1 (stereo unspecified) was read as IMPase Li inh inactive, ALDH1A1 block inactive, ALOX12 inhib inactive, IMPase inh inactive, HPGD inh 16µM and PNC inhibitor inactive.
`CC1CCC/C(=C\Nc2ccc(O)cc2)C1=O` (stereo unspecified) gave IMPase Li inh inactive, ALDH1A1 block 8.9µM, ALOX12 inhib inconclusive, IMPase inh inactive, HPGD inh inconclusive and PNC inhibitor inactive.
`COC(=O)N/N=C/c1ccc(-c2cc(Cl)ccc2Cl)o1` gave IMPase Li inh inactive, ALDH1A1 block inactive, ALOX12 inhib inactive, IMPase inh inactive, HPGD inh inactive and PNC inhibitor inconclusive.
For C=CCC1Cc2c(cccc2[N+](=O)[O-])C(CC=C)N1 (stereo unspecified) the results were IMPase Li inh inactive and ALDH1A1 block 16µM.
`O=C(NCCCn1ccnc1)c1cc(-c2ccc(Br)cc2)on1` gave IMPase Li inh inactive and ALDH1A1 block inconclusive.
Screening O=C(Nc1ccc(Cl)cc1)N(Cc1cccs1)Cc1cccs1 returned IMPase Li inh inactive, ALDH1A1 block inactive, ALOX12 inhib inactive, IMPase inh inactive, HPGD inh inactive and PNC inhibitor inactive.
For CN(Cc1cccc(F)c1)C(=O)c1ccc(S(=O)(=O)C(F)F)cc1 the results were IMPase Li inh inactive, ALDH1A1 block inconclusive, ALOX12 inhib inactive, IMPase inh inactive, HPGD inh 31.6µM and PNC inhibitor inactive.
CC12CC3OS(=O)OC3CC3C4C(C(OCc5ccccc5)C31)C42 (stereo unspecified) was read as ALDH1A1 block inactive[13.5 µM].
Cc1[nH]n(-c2ccc(Br)cc2)c(=O)c1C=Nc1ccc(S(=O)(=O)Nc2nccs2)cc1 was read as IMPase Li inh inactive, ALDH1A1 block inactive, ALOX12 inhib inactive, IMPase inh inactive, HPGD inh 14.1µM and PNC inhibitor inactive.
`O=c1oc2ccccc2c(O)c1C=NCc1ccccn1` gave IMPase Li inh inactive, ALDH1A1 block 28µM, ALOX12 inhib inactive, IMPase inh inactive[1.84 µM], HPGD inh inconclusive and PNC inhibitor inactive.
Screening Nc1ccc(C23CC4CC(CC(CO)(C4)C2)C3)cc1 returned IMPase Li inh inactive, ALDH1A1 block 11µM, ALOX12 inhib inactive, IMPase inh inactive, HPGD inh inactive and PNC inhibitor inactive.
CN(C(=O)c1ccc2c(c1)C(=O)N(CCC1=CCCCC1)C2=O)C1CCCCC1 was read as IMPase Li inh inactive, ALDH1A1 block 0.794µM, ALOX12 inhib inactive, IMPase inh inactive, HPGD inh 14.1µM and PNC inhibitor inactive.
COc1cc(OC)cc(-n2nnnc2SCC(=O)NCCc2ccc(OC)c(OC)c2)c1 was read as IMPase Li inh inactive and ALDH1A1 block inactive.
Screening Cc1ccc(C2(C)NC(=O)N(CC(=O)Nc3cc(S(=O)(=O)N4CCOCC4)ccc3C)C2=O)cc1 (stereo unspecified) returned IMPase Li inh inactive, ALDH1A1 block inactive, ALOX12 inhib inactive, HPGD inh inactive and PNC inhibitor -115.
Screening COc1ccc(NC(=O)C2CC2)cc1-n1cnnn1 returned IMPase Li inh inactive, ALDH1A1 block inactive, ALOX12 inhib inactive, IMPase inh inactive, HPGD inh 14.1µM and PNC inhibitor inactive.
CC(c1ccccc1)N1C(=O)C2C3C=CC(C4CC34)C2C1=O (stereo unspecified) was read as IMPase Li inh inactive and ALDH1A1 block inactive.
